# From PubChem
# KB-V1 MDR tox: KB-V1 MDR subline cytotoxicity. Potency, µM (series often up to 46.1 µM), actives largely listed as cytotoxic. KB-V1 MDR cells viability, CellTiter-Glo, 72 h. actives 3.4% (n = 400,000); also: % is scaled to controls: 0 for no effect and ±100 for the full control effect; nearly all actives have a fitted effect of over 60% in size
#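 Drug-selected KB-V1 cells, grown in DMEM lacking phenol red with 10% FBS, receive compound titrations; after three days at 37 degrees C, surviving cell ATP is quantified by CellTiter-Glo luminescence and responses normalized and curve-fitted.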
# KB-3-1 cytotox: kills parental KB-3-1 adenocarcinoma cells; KB-3-1 viability, CellTiter-Glo ATP luminescence, 72 h; Potency, µM (titrated, usually from 46.1 µM), usual class: cytotoxic; actives 1.4% (n = 400,000); also: % is scaled to controls: 0 for no effect and ±100 for the full control effect; nearly all actives have a fitted effect of over 60% in size
#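 Cytotoxicity measured as CellTiter-Glo luminescence after 72 h at 37 C. Compound titrations were pinned onto drug-naive KB-3-1 parental adenocarcinoma cells grown in DMEM with 10% FBS, and normalized data fitted to concentration-response curves.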
# MCF10A rereplic: DNA re-replication induction in MCF 10a cells; MCF 10A DNA re-replication, Hoechst nuclear intensity, 48 h; Potency, µM (titrated, usually from 46.1 µM), for the others: at the highest dose activity, positive = re-replication, actives largely listed as activators; actives 2.9% (n = 350,000); AID 624296; also: % of control where 0% means no effect; nearly all actives have a fitted effect of over 50% in size
# HT1080NT lethal: kills 2HG-producing HT-1080-NT fibrosarcoma cells. actives 1.6% (n = 360,000). HT-1080-NT fibrosarcoma viability, CellTiter-Glo ATP luminescence, 48 h. Potency, µM (top dose mostly 46.1 µM), for inactives: at the highest dose activity, negative = less viability, usual class: cytotoxic;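 also: NT is the 2HG producing partner of a matched IDH1 knockdown line; 0% = DMSO-treated cells and -100% = media-only wells without cells; nearly all actives have a fitted effect of over 55% in size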
#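 HT-1080-NT; 750 cells/well; 5% FBS RPMI; 48 h compound, 37 degrees C; CellTiter-Glo luminescence; curve fitting and curve-class assignment.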
# HT1080 IDH1KD tx: HT-1080 IDH1 knockdown cell toxicity (counter line); HT-1080 IDH1 knockdown viability, ATP luminescence, 48 h; Potency, µM (doses to about 46.1 µM), for the others: top-dose activity, negative = toxicity, most hits filed as cytotoxic; actives 2% (n = 360,000); AID 686971;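 also: 0% = DMSO wells and -100% = cell-free medium wells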
#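 In this qHTS, HT-1080 cells depleted of IDH1 are exposed for 48 h at 37 °C to compound titrations. Toxicity is scored from CellTiter-Glo luminescence, with DMSO as full viability and medium alone as none.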
# SW480 rerep: inducers of DNA re-replication in SW480 colon cancer cells | SW480 DNA re-replication, Hoechst DNA content imaging, 48 h | Potency, µM (top dose mostly 46.1 µM), without a hit: at the highest dose re-replication activation, most hits filed as activators | actives 1.8% (n = 340,000) | AID 624297; also: % of control where 0% means no effect; nearly all actives have a fitted effect of over 55% in size
#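 SW480 cells exposed to compounds for 48 hr at 37 C, 5% CO2, then Hoechst-stained 40 min. Nuclear DNA content imaged by fluorescence scanning (405 nm excitation, 500-530 nm emission); re-replication scored as increased high-intensity nuclei.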
# * hit, by the source's call; i = inactive; ? = inconclusive; / = no result given. Only some compounds are listed: those with a hit (about 7.9% of all), similar ones and a draw of the others. Calls follow the shape of the dose curve; as a rule, active = well fitted curve in the direction sought with a large enough effect; inconclusive = small, poorly fitted or top-dose-only effect, or another doubt; inactive = no such curve, though single readings can be large; an effect the other way counts as inactive or inconclusive. Potency is read from the fitted curve at half-maximal effect.
SMILES,KB-V1 MDR tox,KB-3-1 cytotox,MCF10A rereplic,HT1080NT lethal,HT1080 IDH1KD tx,SW480 rerep
CC(C)(C)c1ccc(CN2N=Nc3ccccc3S2(=O)=O)cc1,8.2µM*,12µM*,?,?,?,?
CC1Cc2ccccc2N1C(=O)CSc1nnc(-c2ccc(S(=O)(=O)N3CCCC3)cc2)o1 (configuration not stated),2.1µM*,i,2%,2%,1%,1%
O=C(NCc1ccccc1)c1cc(-c2cccc(O)c2)on1,i,i,?,-6%,0%,6.5µM*
c1ccc(-c2nc(NCc3ccco3)c3ccccc3n2)nc1,?,5.8µM*,?,-23%,?,5.8µM*
Cc1cc(=O)oc(C)c1C(=O)OCC(=O)c1ccccc1,i,i,5%,2%,12%,8%
Cc1ccc(Oc2nc3ccccn3c(=O)c2/C=C(\C#N)C(=O)NC2CCS(=O)(=O)C2)cc1 (configuration not stated),i,i,8.2µM*,-2%,-1%,?
Cc1nn(-c2ccccc2)c(C)c1C(=O)NCc1cccs1,i,i,1%,7%,14%,-108%
CC(C)OCCCN(C)C1CCN(S(=O)(=O)c2ccc(-c3cc(C(F)(F)F)no3)s2)CC1,9.2µM*,16µM*,15%,-12%,-1%,15µM*
CCOC(=O)c1ccc2nc(Nc3nc4ccc(F)cc4s3)sc2c1,?,i,10µM*,0%,0%,1%
CCN(CCCNC(=O)CC(C(=O)N1CCc2ccccc21)n1ccnc1)c1cccc(C)c1 (configuration not stated),12µM*,i,22%,-2%,?,-2%
C=CC(=O)Oc1ccc(N2Cc3ccccc3C2=O)cc1,i,i,?,1%,-6%,12µM*
COc1cc(S(=O)(=O)Nc2ccc(Br)cc2)ccc1N,i,i,5%,-3%,-1%,12%
CCOc1ccccc1NC(=O)CSc1nc2c(c(=O)n1C)SC(C)C2 (configuration not stated),i,i,16%,14%,0%,-8%
CSc1cccc(NC(=O)NCc2cccc(CNC(=O)Nc3cccc(SC)c3)c2)c1,i,?,7.3µM*,23µM*,?,11%
N#CCC(=O)Nc1sc2c(c1C(N)=O)CCCC2,i,i,23µM*,17%,10%,-1%
COc1ccc(C(CCc2ccc(C)o2)NC(=O)Nc2ccc(OC)cc2OC)cc1 (configuration not stated),7.3µM*,i,-3%,4%,?,2%
CC(=O)Nc1cccc(C(=O)/C=C/c2ccc[nH]2)c1,i,i,5%,1%,11%,-44%
COc1ccc(C2c3[nH]c4ccccc4c3CCN2C(=O)c2ccc(=O)n(C)n2)c(F)c1 (configuration not stated),i,i,-15%,?,?,1%
O=C(NCCCCc1ccccc1)c1cccc([N+](=O)[O-])c1,i,i,3%,19%,0%,1%
CN(CC(=O)Nc1cccc(F)c1)C(=O)c1ccc(C2SCCS2)cc1,18µM*,?,20%,-5%,-18%,-13%
Cc1ccc2nc3n(c(=O)c2c1)-c1cc2ccccc2cc1C(=O)NC3Cc1ccccc1 (configuration not stated),?,?,/,?,15µM*,/
Cc1cc2c([nH]c3ccccc32)c(C)n1,i,i,?,-2%,-30%,6%
COc1ccc(S(=O)(=O)Nc2ccc(S(=O)(=O)N3CCCCC3)cc2)cc1,i,i,18%,-6%,-21%,21%
Cc1cc(-c2ccc(S(=O)(=O)Nc3cccc(C(F)(F)F)c3)s2)on1,i,i,/,/,/,/
